Measured values as given in ChEMBL document CHEMBL1961873, “Compounds: GSK PKIS; Assays: Nanosyn kinase panel” (2012).

Experiments:
[1] = biological target: T1, Tyrosine-protein kinase receptor TYRO3 (Homo sapiens) (UniProt Q06418); settings: at 1 µM
T1 sequence (whole entry): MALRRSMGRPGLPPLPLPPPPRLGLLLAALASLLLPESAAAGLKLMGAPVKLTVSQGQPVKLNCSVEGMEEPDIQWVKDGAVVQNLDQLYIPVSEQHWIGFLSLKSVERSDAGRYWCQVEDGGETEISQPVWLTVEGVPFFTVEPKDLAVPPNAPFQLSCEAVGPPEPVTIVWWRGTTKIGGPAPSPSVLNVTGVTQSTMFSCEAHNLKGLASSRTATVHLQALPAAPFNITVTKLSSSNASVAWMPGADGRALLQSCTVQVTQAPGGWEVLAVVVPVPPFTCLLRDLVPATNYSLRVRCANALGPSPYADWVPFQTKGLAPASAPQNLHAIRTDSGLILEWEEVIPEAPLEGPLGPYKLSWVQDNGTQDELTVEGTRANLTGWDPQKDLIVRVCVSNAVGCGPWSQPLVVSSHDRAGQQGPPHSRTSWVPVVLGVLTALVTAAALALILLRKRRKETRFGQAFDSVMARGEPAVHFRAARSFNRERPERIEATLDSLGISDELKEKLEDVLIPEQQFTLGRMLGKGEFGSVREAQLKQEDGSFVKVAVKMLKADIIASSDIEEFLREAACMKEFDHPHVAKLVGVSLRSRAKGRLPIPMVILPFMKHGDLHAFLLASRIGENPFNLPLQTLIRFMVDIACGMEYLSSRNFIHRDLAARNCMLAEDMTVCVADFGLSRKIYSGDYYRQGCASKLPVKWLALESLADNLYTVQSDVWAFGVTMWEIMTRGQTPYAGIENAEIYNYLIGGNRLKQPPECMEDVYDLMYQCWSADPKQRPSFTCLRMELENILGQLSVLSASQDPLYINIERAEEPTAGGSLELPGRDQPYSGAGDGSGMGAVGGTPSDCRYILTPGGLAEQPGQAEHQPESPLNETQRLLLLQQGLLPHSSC

[2] = biological target: Tyrosine-protein kinase Yes (Homo sapiens) (UniProt P07947); settings: at 0.1 µM
Tyrosine-protein kinase Yes (Homo sapiens), sequence (P07947 2-543 limits assumed): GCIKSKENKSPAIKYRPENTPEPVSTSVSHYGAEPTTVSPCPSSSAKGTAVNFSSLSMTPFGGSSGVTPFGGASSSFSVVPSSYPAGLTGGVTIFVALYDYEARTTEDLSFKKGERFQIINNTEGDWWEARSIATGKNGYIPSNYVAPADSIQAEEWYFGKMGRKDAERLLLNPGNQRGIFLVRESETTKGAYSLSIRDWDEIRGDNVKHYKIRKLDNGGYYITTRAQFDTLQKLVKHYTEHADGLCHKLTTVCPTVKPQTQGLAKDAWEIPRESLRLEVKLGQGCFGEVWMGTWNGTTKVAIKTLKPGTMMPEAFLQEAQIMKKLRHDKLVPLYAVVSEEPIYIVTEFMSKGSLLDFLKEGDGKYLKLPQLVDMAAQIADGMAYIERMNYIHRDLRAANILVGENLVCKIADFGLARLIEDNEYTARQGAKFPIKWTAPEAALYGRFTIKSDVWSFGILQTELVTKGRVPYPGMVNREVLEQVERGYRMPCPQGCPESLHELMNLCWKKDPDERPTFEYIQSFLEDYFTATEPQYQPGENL

[3] = biological target: Tyrosine-protein kinase Yes (Homo sapiens) (UniProt P07947); settings: at 1 µM
[4] = biological target: T2, Tyrosine-protein kinase ZAP-70 (Homo sapiens) (UniProt P43403); settings: at 0.1 µM
T2 sequence (whole entry): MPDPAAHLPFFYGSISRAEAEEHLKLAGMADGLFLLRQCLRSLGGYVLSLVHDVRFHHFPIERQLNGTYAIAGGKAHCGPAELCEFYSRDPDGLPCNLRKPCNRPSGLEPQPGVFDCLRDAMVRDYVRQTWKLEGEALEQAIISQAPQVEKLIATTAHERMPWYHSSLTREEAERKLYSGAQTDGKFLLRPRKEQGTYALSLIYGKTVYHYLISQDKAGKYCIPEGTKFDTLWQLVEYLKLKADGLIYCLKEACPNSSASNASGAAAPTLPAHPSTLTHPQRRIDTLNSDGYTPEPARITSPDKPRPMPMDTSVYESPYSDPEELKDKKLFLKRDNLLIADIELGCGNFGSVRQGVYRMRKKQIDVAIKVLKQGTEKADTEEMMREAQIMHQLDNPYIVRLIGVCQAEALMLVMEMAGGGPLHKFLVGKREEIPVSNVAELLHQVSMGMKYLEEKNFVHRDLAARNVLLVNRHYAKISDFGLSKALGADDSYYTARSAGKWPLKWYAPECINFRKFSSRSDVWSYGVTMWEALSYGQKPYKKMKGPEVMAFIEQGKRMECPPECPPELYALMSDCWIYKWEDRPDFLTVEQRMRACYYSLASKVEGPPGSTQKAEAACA

[5] = biological target: T2, Tyrosine-protein kinase ZAP-70 (Homo sapiens); settings: at 1 µM
[6] = biological target: RAF proto-oncogene serine/threonine-protein kinase (Homo sapiens) (UniProt P04049); settings: at 0.1 µM
RAF proto-oncogene serine/threonine-protein kinase (Homo sapiens), sequence (P04049 whole entry): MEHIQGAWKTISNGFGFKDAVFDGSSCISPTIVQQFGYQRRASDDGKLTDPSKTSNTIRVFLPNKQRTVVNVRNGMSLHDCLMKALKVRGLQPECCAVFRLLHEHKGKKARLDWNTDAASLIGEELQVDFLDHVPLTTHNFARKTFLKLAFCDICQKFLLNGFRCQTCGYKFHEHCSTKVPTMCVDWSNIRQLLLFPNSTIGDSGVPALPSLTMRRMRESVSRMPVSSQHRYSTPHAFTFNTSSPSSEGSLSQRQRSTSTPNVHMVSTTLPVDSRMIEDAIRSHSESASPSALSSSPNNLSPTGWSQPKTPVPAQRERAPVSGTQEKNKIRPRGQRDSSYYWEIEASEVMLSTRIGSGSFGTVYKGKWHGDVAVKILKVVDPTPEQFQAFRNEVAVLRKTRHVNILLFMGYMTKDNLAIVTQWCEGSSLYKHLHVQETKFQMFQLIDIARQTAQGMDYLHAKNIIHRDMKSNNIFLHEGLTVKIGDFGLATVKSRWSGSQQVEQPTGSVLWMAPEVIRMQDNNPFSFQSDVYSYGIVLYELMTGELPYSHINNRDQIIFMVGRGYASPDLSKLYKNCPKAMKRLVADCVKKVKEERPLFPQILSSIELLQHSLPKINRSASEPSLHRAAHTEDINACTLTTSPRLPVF

[7] = biological target: RAF proto-oncogene serine/threonine-protein kinase (Homo sapiens) (UniProt P04049); settings: at 1 µM
[8] = biological target: T3, Interleukin-1 receptor-associated kinase 4 (Homo sapiens) (UniProt Q9NWZ3); settings: at 0.1 µM
T3 sequence (whole entry): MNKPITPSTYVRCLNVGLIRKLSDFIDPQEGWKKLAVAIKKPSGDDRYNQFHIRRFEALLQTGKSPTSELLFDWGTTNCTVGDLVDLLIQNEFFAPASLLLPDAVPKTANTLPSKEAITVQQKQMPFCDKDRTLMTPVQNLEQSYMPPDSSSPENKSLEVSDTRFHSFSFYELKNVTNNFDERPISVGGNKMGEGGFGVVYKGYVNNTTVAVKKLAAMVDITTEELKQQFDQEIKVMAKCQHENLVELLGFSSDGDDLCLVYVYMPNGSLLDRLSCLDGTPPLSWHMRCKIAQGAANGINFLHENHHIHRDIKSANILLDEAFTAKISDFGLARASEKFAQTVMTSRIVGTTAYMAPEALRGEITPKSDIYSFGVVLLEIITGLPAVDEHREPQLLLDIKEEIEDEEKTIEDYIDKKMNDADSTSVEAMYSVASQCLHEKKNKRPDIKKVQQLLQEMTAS

[9] = biological target: T3, Interleukin-1 receptor-associated kinase 4 (Homo sapiens); settings: at 1 µM
[10] = biological target: Leucine-rich repeat serine/threonine-protein kinase 2 (Homo sapiens) (UniProt Q5S007); settings: at 0.1 µM
Leucine-rich repeat serine/threonine-protein kinase 2 (Homo sapiens), sequence (Q5S007 whole entry): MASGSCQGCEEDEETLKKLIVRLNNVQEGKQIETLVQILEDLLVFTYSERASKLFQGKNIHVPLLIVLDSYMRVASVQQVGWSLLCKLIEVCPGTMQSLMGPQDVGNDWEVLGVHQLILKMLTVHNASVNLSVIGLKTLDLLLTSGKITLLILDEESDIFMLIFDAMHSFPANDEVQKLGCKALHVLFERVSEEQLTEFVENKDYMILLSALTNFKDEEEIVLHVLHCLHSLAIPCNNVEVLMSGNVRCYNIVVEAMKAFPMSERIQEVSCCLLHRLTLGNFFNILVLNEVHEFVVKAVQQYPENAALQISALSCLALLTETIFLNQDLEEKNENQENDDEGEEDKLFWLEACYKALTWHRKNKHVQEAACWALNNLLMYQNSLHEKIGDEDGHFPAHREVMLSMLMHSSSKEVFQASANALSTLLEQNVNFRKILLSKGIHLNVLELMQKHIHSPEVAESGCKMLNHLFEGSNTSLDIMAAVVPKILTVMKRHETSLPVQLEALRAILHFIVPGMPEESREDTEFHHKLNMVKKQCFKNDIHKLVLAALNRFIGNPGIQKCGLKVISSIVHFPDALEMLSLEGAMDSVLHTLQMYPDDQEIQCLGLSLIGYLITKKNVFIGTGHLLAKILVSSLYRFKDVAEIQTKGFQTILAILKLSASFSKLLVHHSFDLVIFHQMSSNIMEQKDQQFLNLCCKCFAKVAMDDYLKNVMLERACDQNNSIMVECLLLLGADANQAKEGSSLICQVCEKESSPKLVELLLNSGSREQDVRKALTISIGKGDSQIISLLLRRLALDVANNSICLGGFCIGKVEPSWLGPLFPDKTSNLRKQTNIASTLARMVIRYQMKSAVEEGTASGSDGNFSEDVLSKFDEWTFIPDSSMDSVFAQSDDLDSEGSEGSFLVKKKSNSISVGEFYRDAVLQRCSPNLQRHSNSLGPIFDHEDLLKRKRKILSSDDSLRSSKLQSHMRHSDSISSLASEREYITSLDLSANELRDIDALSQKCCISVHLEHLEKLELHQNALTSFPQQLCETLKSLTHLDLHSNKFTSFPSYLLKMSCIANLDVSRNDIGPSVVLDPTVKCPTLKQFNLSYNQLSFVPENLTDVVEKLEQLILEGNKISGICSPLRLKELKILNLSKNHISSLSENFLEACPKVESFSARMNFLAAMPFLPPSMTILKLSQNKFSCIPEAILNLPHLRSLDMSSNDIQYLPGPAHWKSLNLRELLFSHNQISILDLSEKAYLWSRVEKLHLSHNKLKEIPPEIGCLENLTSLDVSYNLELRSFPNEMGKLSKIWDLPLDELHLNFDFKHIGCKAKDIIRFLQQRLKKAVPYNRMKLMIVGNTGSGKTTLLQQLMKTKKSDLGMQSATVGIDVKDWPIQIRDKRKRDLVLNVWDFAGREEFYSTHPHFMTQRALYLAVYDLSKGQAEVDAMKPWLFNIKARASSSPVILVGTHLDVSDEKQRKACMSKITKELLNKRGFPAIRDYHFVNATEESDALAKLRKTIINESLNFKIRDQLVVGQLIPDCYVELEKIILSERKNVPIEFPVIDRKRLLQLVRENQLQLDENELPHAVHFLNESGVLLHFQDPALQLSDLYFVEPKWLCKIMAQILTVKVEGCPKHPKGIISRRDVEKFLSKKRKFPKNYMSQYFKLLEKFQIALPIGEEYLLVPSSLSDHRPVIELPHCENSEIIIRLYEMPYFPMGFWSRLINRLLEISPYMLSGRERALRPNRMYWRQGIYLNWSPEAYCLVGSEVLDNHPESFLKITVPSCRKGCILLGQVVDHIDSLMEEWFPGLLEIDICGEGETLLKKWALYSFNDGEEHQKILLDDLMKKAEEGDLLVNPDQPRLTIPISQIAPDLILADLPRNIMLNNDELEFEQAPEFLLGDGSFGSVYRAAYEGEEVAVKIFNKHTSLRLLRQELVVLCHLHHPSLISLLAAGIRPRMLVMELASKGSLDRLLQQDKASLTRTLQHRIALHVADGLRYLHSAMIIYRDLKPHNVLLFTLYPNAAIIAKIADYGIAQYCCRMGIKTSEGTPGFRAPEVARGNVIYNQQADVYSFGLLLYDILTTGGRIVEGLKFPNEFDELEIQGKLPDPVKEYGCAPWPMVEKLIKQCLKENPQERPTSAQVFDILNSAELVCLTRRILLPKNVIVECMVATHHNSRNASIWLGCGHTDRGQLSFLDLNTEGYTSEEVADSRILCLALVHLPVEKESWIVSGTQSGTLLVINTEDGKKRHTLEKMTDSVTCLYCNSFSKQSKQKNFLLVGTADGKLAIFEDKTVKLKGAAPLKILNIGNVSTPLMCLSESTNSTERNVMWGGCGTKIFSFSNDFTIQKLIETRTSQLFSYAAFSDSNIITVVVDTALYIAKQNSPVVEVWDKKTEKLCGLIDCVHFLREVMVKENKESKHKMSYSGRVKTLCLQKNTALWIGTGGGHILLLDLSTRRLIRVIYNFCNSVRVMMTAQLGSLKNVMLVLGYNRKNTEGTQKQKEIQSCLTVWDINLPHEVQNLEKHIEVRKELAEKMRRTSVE

[11] = biological target: Leucine-rich repeat serine/threonine-protein kinase 2 (Homo sapiens) (UniProt Q5S007); settings: at 1 µM
[12] = system: Leucine-rich repeat serine/threonine-protein kinase 2 (Homo sapiens), Q5S007 [G2019S]; settings: at 0.1 µM
Leucine-rich repeat serine/threonine-protein kinase 2 (Homo sapiens), Q5S007 [G2019S], sequence (Q5S007 whole entry G2019S): as the sequence (Q5S007 whole entry) above, with G2019S counted along it

[13] = system: Leucine-rich repeat serine/threonine-protein kinase 2 (Homo sapiens), Q5S007 [G2019S]; settings: at 1 µM
[14] = biological target: Serine/threonine-protein kinase B-raf (Homo sapiens) (UniProt P15056); settings: at 0.1 µM
Serine/threonine-protein kinase B-raf (Homo sapiens), sequence (P15056 whole entry): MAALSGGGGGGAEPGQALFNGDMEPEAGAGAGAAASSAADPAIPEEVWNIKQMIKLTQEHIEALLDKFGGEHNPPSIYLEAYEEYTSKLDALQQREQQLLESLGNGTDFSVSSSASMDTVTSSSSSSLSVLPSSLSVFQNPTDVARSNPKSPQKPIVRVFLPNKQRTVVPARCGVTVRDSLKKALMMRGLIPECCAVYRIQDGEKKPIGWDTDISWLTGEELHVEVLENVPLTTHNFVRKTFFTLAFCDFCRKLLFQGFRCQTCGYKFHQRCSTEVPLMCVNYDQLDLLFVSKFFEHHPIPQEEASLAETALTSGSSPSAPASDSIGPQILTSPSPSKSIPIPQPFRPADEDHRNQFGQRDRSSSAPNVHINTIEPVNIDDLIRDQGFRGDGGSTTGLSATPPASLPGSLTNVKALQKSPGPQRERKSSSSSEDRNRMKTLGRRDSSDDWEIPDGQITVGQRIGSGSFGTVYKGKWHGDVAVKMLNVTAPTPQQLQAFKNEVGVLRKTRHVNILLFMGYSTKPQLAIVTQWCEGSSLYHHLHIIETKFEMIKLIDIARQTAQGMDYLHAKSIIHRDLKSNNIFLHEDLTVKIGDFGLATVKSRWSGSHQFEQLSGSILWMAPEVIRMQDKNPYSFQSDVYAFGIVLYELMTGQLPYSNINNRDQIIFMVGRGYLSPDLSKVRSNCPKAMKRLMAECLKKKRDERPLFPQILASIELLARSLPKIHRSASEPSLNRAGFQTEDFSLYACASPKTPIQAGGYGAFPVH

[15] = biological target: Serine/threonine-protein kinase B-raf (Homo sapiens) (UniProt P15056); settings: at 1 µM
[16] = system: Serine/threonine-protein kinase B-raf (Homo sapiens), P15056 [V600E]; settings: at 0.1 µM
Serine/threonine-protein kinase B-raf (Homo sapiens), P15056 [V600E], sequence (P15056 whole entry V600E): as the sequence (P15056 whole entry) above, with V600E counted along it

[17] = system: Serine/threonine-protein kinase B-raf (Homo sapiens), P15056 [V600E]; settings: at 1 µM

Compound	inhibition [1] [%]	inhibition [2] [%]	inhibition [3] [%]	inhibition [4] [%]	inhibition [5] [%]	inhibition [6] [%]	inhibition [7] [%]	inhibition [8] [%]	inhibition [9] [%]	inhibition [10] [%]	inhibition [11] [%]	inhibition [12] [%]	inhibition [13] [%]	inhibition [14] [%]	inhibition [15] [%]	inhibition [16] [%]	inhibition [17] [%]
NC(=O)c1ccc(-c2nc(-c3ccccn3)c(-c3ccc4c(c3)OCO4)[nH]2)cc1	1.12	2.51	7.17	0.96	-2.34	-6.15	15.6	2.26	1.06	2.49	5.02	2.85	3.41				
COc1cc(C)c(NC(=O)CN(C)C)cc1Nc1nc(Nc2cccc(F)c2C(N)=O)c2cc[nH]c2n1	7.81	2.05	-2.14		3.93	-0.92	-0.14	-2.25	2	91.2	90.2	83.5	88.7	2.75	6.44	3.06	6.56
CC1=C(C(=O)Nc2ccc3[nH]ncc3c2)C(c2ccc(F)cc2)NC(=O)N1 (stereo not given)	2.1	2.93	3.94	2.76	1.91	1.97	-2.67	2.07	0.77	2.24	5.08	3.81	14.8	3.64	5.71	2.81	6.38
CC1=C(C(=O)Nc2ccc3[nH]ncc3c2)C(c2ccc3ccccc3c2)CC(=O)N1 (stereo not given)	6.2	16.6	62.9	3.08	2.98	1.05	1.65	3.06	0.83	4.73	10.1	6.31	25	8.21	43.5	8.51	45.2
CCn1c(-c2nonc2N)nc2cnc(Oc3cccc(NC(=O)c4ccc(OCCN5CCOCC5)cc4)c3)cc21	2.81	3.49	4.67	-1.7	-1.56	-0.87	6.03	3.17	1.66	0.83	9.41	4.44	29.3	4.86	6.86	5.41	5.71
NCc1ccc(-c2nc(-c3ccc(Cl)c(O)c3)c(-c3ccncc3)[nH]2)cc1	5.26	5.85	37.7	0.84	1.92	6.34	76.6	3	0.37	1.04	1.56	1.02	4.61				
NS(=O)(=O)c1cccc(-c2ccc3c(NC(=O)C4CC4)n[nH]c3c2)c1	15.4	-2.48	6.25	-1.92	-0.84	-7.61	-2.5	1.83	-0.64	-2.61	1.25	1.47	1.75	-1.67	-2.14	-2.01	-2.08
